From PubChem BioAssay AID1981 (Southern Research Specialized Biocontainment Screening …, 2009) come the findings set out here.

About 480 (22%) of roughly 2,200 compounds were called active. The rule behind the calls is not given here. These entries were drawn from the full list. A call without a number means that no potency is given here. Potency and affinity values are given separately.

The nature of the experiment: S. Typhimurium GFP fluorescence dose response in modified counterscreen for PhoP regulon inhibitor project (AID 1981). To be noted: 4 h; series mostly up to 150 µM. For orientation: A counterscreen serves to expose hits that act by an unwanted route or on another target.
As for `CCOC(=O)c1ccc(N2CCN(c3ccc(F)cc3)CC2)c(NC(=O)Nc2cccc(OC)c2)c1`, the outcome was inactive.
The result for `COc1ccccc1-c1c(C#N)c(N)nc2c1CCc1ccccc1-2` reads “inactive”; that for `CCOC(=O)Cc1ccc2sc(-c3ccccc3)nc2c1`, “inactive”.
The result for `CCOC(=O)CSc1nc2c(sc(=S)n2-c2ccccc2)c(=O)n1-c1ccc(OC)cc1OC` reads “inactive”; that for `Cc1ccc2cc(C(=O)O)c(C)nc2c1`, “inactive”.
Under `COc1cccc(C=NCC(C)N=Cc2cccc(OC)c2O)c1O` (stereo unspecified) stands “inactive”; under `N/C(=N\OC(=O)Nc1ccc(Cl)cc1)c1ncc(C(F)(F)F)cc1Cl`, “inactive”.
`N#C/C(=C\c1ccc(F)c(F)c1)C(=O)NC1CCCCC1`: the compound was called inactive.
Regarding `N#CC(C#N)=c1ccc2c(c1)NC1(CCCCC1)N=2`, the compound was called inactive.
The result for `CCCCCCCSc1cc(OC)c(CCN(C)C)cc1OC` reads “inactive”; that for `CCCCn1nnnc1NCc1cc(OC)c(OC)cc1OC`, “inactive”; that for `COc1ccccc1NS(=O)(=O)c1cc(NC(=S)Nc2cc(C)cc(C)c2)ccc1Cl`, “inactive”.
In the case of `COc1ccc(CCNC(=O)c2ccc(CN3CCOCC3)cc2)cc1`, the compound was classed as inactive.
Under `CN(C(=S)Nc1ccc(Oc2ccccc2)cc1)c1ccc(O)cc1` stands “inactive”; under `O=S(=O)(c1ccccc1)N(CC(O)Cn1c2ccccc2c2ccccc21)c1ccccc1` (stereo unspecified), “inactive”.
On to `OCCN(CCO)CC(O)Cn1c2ccccc2c2ccccc21` (stereo unspecified), for which the result was inactive.
The result for `CCOC(=O)C1CCCN(S(=O)(=O)c2ccc(Br)c(OC)c2)C1` (stereo unspecified) reads “inactive”; that for `Cc1cc(C)nc(N2CCCC(C(=O)Nc3ccc4nc(C)c(C)nc4c3)C2)n1` (stereo unspecified), “inactive”.
The result for `Nc1nnc(SCc2ccc3c(c2)OCO3)s1` reads “inactive”; that for `O=C(c1cn(-c2ccccc2)nc1-c1cccnc1)N1CCCCC1`, “inactive”; that for `Cc1cccc(-n2nc3c(c2NC(=O)c2ccco2)CSC3)c1C`, “inactive”.
The result for `O=[N+]([O-])c1nn(-c2cccc(Cl)c2)n(O)c1=NCc1cccnc1` reads “inactive”; that for `Cc1nc(N2CCN(c3ccccc3)CC2)nc2c1C(=O)CC(C)C2` (stereo unspecified), “inactive”.
As for `Cc1ccccc1NC(=S)NC1CCN(Cc2ccccc2)CC1`, the compound was classed as inactive.
As for `CCCCC1(CCCC)C(=O)NC(=Nc2cccc(C)c2)NC1=O`, the outcome was inactive.
Under `CCn1cc(C(=O)O)c(=O)c2cc(F)c(N3CCN(C(=S)NC(=O)c4ccccc4Cl)CC3)cc21` stands “inactive”; under `O=C(Cn1cnc2scc(-c3ccccc3)c2c1=O)N1CCOCC1`, “inactive”.
The result for `Cc1ccccc1-n1nc(-c2ccc(N)cc2)cc1N` reads “inactive”; that for `N#CCOC(=O)c1sccc1-n1cccc1`, “inactive”.
Under `COc1ccc(/C=C(\NC(=O)/C=C/c2ccco2)C(=O)NCCc2nc3ccccc3[nH]2)cc1` stands “inactive”; under `S=C(NCc1cccnc1)Nc1ccc(Cl)cc1`, “inactive”.
